{"source": "PubChem BioAssay AID743126", "about": "(The Scripps Research Institute Molecular Screening Center, 2013)", "note": "In all, about 370,000 compounds went through this assay and about 2,100 (0.57%) were called active. The full list was thinned out, with actives kept by preference. Values without a mark were called inactive.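 The calls were made as follows: active = inhibition above mean plus 3 SD of compounds lying within the high and low control bounds (cut at about 19% in these data); inactive = the rest.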"}
{"target": "Group 3 secretory phospholipase A2 (Homo sapiens) (UniProt Q9NZ20)", "sequence (Q9NZ20 whole entry, looked up)": "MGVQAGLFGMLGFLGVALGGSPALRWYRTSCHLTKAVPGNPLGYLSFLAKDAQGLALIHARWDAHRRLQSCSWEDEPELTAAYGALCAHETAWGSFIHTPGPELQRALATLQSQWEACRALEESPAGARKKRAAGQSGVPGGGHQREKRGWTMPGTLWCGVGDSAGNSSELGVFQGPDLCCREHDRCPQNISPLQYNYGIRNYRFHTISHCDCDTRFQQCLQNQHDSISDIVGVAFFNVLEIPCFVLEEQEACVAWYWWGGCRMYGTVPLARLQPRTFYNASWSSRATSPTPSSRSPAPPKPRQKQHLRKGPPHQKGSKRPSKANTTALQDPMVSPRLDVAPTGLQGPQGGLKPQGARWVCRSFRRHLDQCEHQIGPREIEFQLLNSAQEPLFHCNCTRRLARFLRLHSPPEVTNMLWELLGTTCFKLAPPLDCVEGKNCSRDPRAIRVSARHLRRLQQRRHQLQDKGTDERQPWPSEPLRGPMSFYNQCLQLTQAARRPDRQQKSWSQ", "experiment": "human group III sPLA2 inhibitors, primary screen, biochemical, QFRET, BODIPY PC-A2 liposome substrate (AID 743126);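 also: 0% = median of test compound wells and 100% = no enzyme DMSO wells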", "conditions": "QFRET BODIPY PC-A2 liposome hydrolysis, fluorescence; at 12.2 µM; active compounds read high"}
{"smiles": "O=C(Nc1cc(F)cc(F)c1)OC1CCC12CCC(c1ccccc1)CC2", "note": "(stereo unspecified)", "inhibition": "-7.77%"}
{"smiles": "O=C(CSc1nnc(-c2cccc(Cl)c2)n1Cc1ccco1)Nc1ccc(OCc2ccccc2)cc1", "inhibition": "-12.1%"}
{"smiles": "COc1ccc(CSc2nnc(-c3cccc(C)c3)n2C)cc1", "inhibition": "11.9%"}
{"smiles": "O=C(NC1CCCCN(Cc2ccc(Cl)cc2)C1=O)c1ccc(Br)cc1", "note": "(stereo unspecified)", "inhibition": "2.5%"}
{"smiles": "O=C(c1cn(-c2ccccc2)nc1-c1cccnc1)N1CCN(S(=O)(=O)c2ccccc2F)CC1", "inhibition": "-9.4%"}
{"smiles": "Cc1c(Cl)cccc1NC(=S)NCc1ccc2c(c1)OCO2", "inhibition": "19.5% (active)"}
{"smiles": "Cc1cccc(N2CCN(c3ccc(NC(=O)/C=C\\C(=O)O)cc3)CC2)c1", "inhibition": "20.7% (active)"}
{"smiles": "O=C(CSc1nc2ccccc2n1Cc1ccccc1)NNC(=S)Nc1ccccc1", "inhibition": "34.3% (active)"}
{"smiles": "O=C(CNS(=O)(=O)c1ccccc1F)N1CCN(c2ccccn2)CC1", "inhibition": "5.26%"}
{"smiles": "CC(C)OC(=O)c1ccc(NCc2cc(O)ccc2O)cc1Cl", "inhibition": "32.5% (active)"}
{"smiles": "CN(CCc1ccccc1)C(=O)Cn1nc(-c2ccccc2)ccc1=O", "inhibition": "4.61%"}
{"smiles": "COc1ccc(S(=O)(=O)NCCCCOc2ccc(Cl)cc2)cc1", "inhibition": "-35.8%"}
{"smiles": "CN(C)S(=O)(=O)c1cccc(NC(=O)COC(=O)/C=C/c2cccs2)c1", "inhibition": "-11.5%"}
{"smiles": "CN(CC(=O)Nc1ccc(N2CCOCC2)cc1)CC(=O)Nc1ccccc1[N+](=O)[O-]", "inhibition": "20.6% (active)"}
{"smiles": "CC(=O)c1cc(C#N)c(N2CC(C)OC(C)C2)nc1C", "note": "(stereo unspecified)", "inhibition": "10.2%"}
{"smiles": "COCC(=O)N[C@@H]1C[C@@H]2O[C@@H](CO)CC[C@@H]2O[C@@H]1CCc1ccc(-c2ccccc2)cc1", "inhibition": "-1.64%"}
{"smiles": "O=C1CCC2(CCC(c3ccc(Cl)cc3)CC2)N1CCO", "note": "(stereo unspecified)", "inhibition": "7.89%"}
{"smiles": "CCOC12CC(C)(C)CC(C)(CC3=C1C(=O)CC(C)(C)C3)C2", "note": "(stereo unspecified)", "inhibition": "24.1% (active)"}
{"smiles": "Cc1ccc(S(=O)(=O)N2CCOCC2)cc1C(=O)Nc1ccccc1N1CCCC1", "inhibition": "1.07%"}
{"smiles": "CC1CC(C)(C)NC(=S)N1CCC(=O)N1CCN(Cc2ccccc2)CC1", "note": "(stereo unspecified)", "inhibition": "8.05%"}
{"smiles": "COC(=O)[C@@]12CCCCC=C1N(CCc1ccc(Cl)cc1)C(=O)[C@H]2CC(=O)NCc1ccc(OC)c(OC)c1", "inhibition": "-15%"}
{"smiles": "CCCCCCN1CCS(=O)(=O)N(Cc2ccc(C(F)(F)F)cc2)C(C(=O)OC)C1", "note": "(stereo unspecified)", "inhibition": "5.31%"}
{"smiles": "Oc1ccc(/C=C/c2c(F)cccc2F)c2cccnc12", "inhibition": "16%"}
{"smiles": "CN1C[C@]2(C=C3CCCCC3n3c(=O)n(-c4ccccc4)c(=O)n32)N=C1NC(=O)c1ccccc1", "note": "(stereo partly specified)", "inhibition": "-6.07%"}
{"smiles": "CC(C)c1cc(C(=O)N/N=C/c2ccoc2)c(O)c(C(C)C)c1", "inhibition": "22.1% (active)"}
{"smiles": "CC(=O)N1CCCN(C2=Nc3ccccc3Sc3ccccc32)CC1", "inhibition": "-5.38%"}
{"smiles": "CN(C(N)=NC(=O)/C=C/c1ccccc1)C(C#Cc1ccccc1)Cc1ccccc1", "note": "(stereo unspecified)", "inhibition": "2.67%"}
{"smiles": "C=CCn1c(SCC(N)=O)nnc1-c1ccccc1OC", "inhibition": "6.66%"}
{"smiles": "COc1ccc(-n2c(SCC(=O)NC3CCCC3)nnc2-c2ccncc2)cc1", "inhibition": "12.7%"}
{"smiles": "COc1ccc(C2CC=C(C(=O)O)C(c3ccccc3F)N2S(=O)(=O)c2ccc(C)cc2)cc1OC", "note": "(stereo unspecified)", "inhibition": "-7.23%"}
{"smiles": "CN(C)Cc1cn(-c2ccc(-c3noc4c3C(=O)N(CC(=O)N3CCOCC3)CC4)cc2)nn1", "inhibition": "1.51%"}
{"smiles": "Clc1ccc(-n2c(COc3ccccc3)nnc2SCc2nc3ccccc3[nH]2)cc1", "inhibition": "-11.3%"}
{"smiles": "CCOC(=O)C1CCN(C(=O)C(C)(C)NC(=O)Nc2ccccc2Cl)CC1", "inhibition": "0.81%"}
{"smiles": "CC1=CC(C)(C)NC(=S)N1NC(=O)c1ccccc1Cl", "inhibition": "4.76%"}
{"smiles": "S=C(NNC(=S)NC1CC2CCC1C2)NC1CC2C=CC1C2", "note": "(stereo unspecified)", "inhibition": "19.5% (active)"}
{"smiles": "CC(C)c1ccc(NC(=S)NC2CC3C=CC2C3)cc1", "note": "(stereo unspecified)", "inhibition": "0.31%"}
{"smiles": "C=CCN(C)CC#Cc1ccccc1", "inhibition": "6.96%"}
{"smiles": "COc1ccccc1CCNC(=O)C1CCN(c2nc(C)cc(C)n2)CC1", "inhibition": "-0.08%"}
{"smiles": "COc1cccc(NC(C)=[N+](C)CCNS(=O)(=O)c2ccc(Cl)cc2)c1", "inhibition": "22.1% (active)"}
{"smiles": "CS(=O)(=O)c1sc(C(=O)NC(=S)Nc2ccc(OC(F)(F)F)cc2)c2c1C=CCC2", "inhibition": "9.81%"}
{"smiles": "COc1ccc(Cl)cc1C(=O)NNC(=S)NC(=O)/C=C/c1ccco1", "inhibition": "2.13%"}
{"smiles": "O=[N+]([O-])c1ccccc1S(=O)(=O)Nc1cccc2cccnc12", "inhibition": "6.98%"}
{"smiles": "CCOC(=O)N1CCN(C(=O)C[C@@H]2C(=O)N(CCc3ccc(Cl)cc3)C3=CCCC[C@]32C(=O)OCC)CC1", "inhibition": "-8.77%"}
{"smiles": "Cc1nn(CCOc2ccccc2)c(=O)n1-c1ccccc1F", "inhibition": "3.1%"}
{"smiles": "Cn1c2c(c(=O)n(C)c1=O)C1c3ccccc3OCC1C(C)(C)O2", "note": "(stereo unspecified)", "inhibition": "20.6% (active)"}
{"smiles": "O=C(COC(=O)c1ccccn1)NNC(=O)c1ccc(Br)cc1", "inhibition": "-1.11%"}
{"smiles": "Cc1c(Cl)cccc1NC(=S)NCC(O)c1ccccc1", "note": "(stereo unspecified)", "inhibition": "8.54%"}
{"smiles": "O=C(c1ccccc1)c1ccc(-c2ccccc2C(=O)NC2CCCCN(Cc3ccc(Cl)cc3)C2=O)cc1", "note": "(stereo unspecified)", "inhibition": "-1.89%"}
{"smiles": "COC(=O)c1ccc(NC(=S)Nc2cccc(C)n2)cc1", "inhibition": "7.29%"}
{"smiles": "CCS(=O)(=O)N1Cc2ccccc2CC1C(=O)Nc1ccc(OC)cc1OC", "note": "(stereo unspecified)", "inhibition": "-0.28%"}
{"smiles": "O=S(=O)(NC1CC2CCC1C2)c1ccc(Cl)cc1", "note": "(stereo unspecified)", "inhibition": "-4.6%"}
{"smiles": "CCOC(=O)N1CCN(C(=O)C[C@H]2C[C@@]3(C(=O)OC)C(=C[C@H](C(C)(C)C)O[C@@H]3C)N(Cc3ccc(Cl)cc3Cl)C2=O)CC1", "inhibition": "-6.16%"}
{"smiles": "CCc1cc(C(c2ccccc2OC)N2CCOCC2)c(NC(=O)c2ccccc2)s1", "note": "(stereo unspecified)", "inhibition": "-10.3%"}
{"smiles": "COc1ccc(-n2c(SCC(=O)Nc3ccc4cn[nH]c4c3)nnc2-c2cccnc2)cc1", "inhibition": "3.42%"}
{"smiles": "COc1ccc(CCNC(=O)CCC(=O)NC2CCCCC2)cc1OC", "inhibition": "3.45%"}
{"smiles": "Cc1cc(C)n(-c2nc(C(F)(F)F)nc3ccccc23)n1", "inhibition": "1.7%"}
{"smiles": "CCn1c2ccccc2c2cc(NC(=O)CSc3nnc(-c4ccccc4)n3-c3ccc(C)cc3)ccc21", "inhibition": "-1.34%"}
{"smiles": "O=C(CSc1nc2sc3c(c2c(=O)n1-c1ccccc1)CCCC3)NN=Cc1ccc(OCc2ccccc2)cc1", "inhibition": "-1.3%"}
{"smiles": "CCCCn1c(N)c(N(CCOC)C(=O)COc2c(C)cccc2C)c(=O)[nH]c1=O", "inhibition": "21.9% (active)"}
{"smiles": "CN(C(=O)CSc1nnc(Nc2ccccc2)s1)C1CCS(=O)(=O)C1", "note": "(stereo unspecified)", "inhibition": "-0.8%"}
{"smiles": "O=C(NNC(=S)NC1CC2CCC1C2)c1ccc(Cl)cc1", "note": "(stereo unspecified)", "inhibition": "19.4% (active)"}
{"smiles": "Cc1ccc(Cn2cc(COC(=O)N(C)Cc3ccccc3)nn2)cc1", "inhibition": "-5.61%"}
{"smiles": "Cc1nc2ccc(C(=O)N3CCN(C(=O)C(C)(C)C)CC3)cc2n1C1CCCC1", "inhibition": "3.1%"}
{"smiles": "COc1ccc(C(=O)Nc2sc(C)c(C)c2CN2CCOCC2)cc1", "inhibition": "21.9% (active)"}
{"smiles": "COc1ccc(-c2ccc(Nc3ccc(S(=O)(=O)N4CCCC4)cc3)nn2)cc1OC", "inhibition": "27.2% (active)"}
{"smiles": "N#CC1(Nc2ccc3c4c(cccc24)CC3)CCCCC1", "inhibition": "-35.6%"}
{"smiles": "Cc1ccc(C2Nc3ccccc3C(=O)N2CCN2CCNC2=O)cc1", "note": "(stereo unspecified)", "inhibition": "19.3% (active)"}
{"smiles": "CCCCN1CCN(C(=O)c2ccc3c(c2)NC(=O)C(C)(C)O3)CC1", "inhibition": "5.11%"}
{"smiles": "COCCn1c(SCC(=O)Nc2cc(Cl)ccc2OC)nc2c(c1=O)SC(C)C2", "note": "(stereo unspecified)", "inhibition": "-0.04%"}
{"smiles": "CC(C)(C)NC(=O)Cn1c(SCC(=O)Nc2nccs2)nc2ccccc21", "inhibition": "3.98%"}
{"smiles": "COc1ccc(CSc2nnc(SCC(=O)Nc3ccccc3C(F)(F)F)s2)cc1", "inhibition": "-11.2%"}
{"smiles": "COc1cccc2c1OCC1COc3c(c(=O)n(C)c(=O)n3C)C21", "note": "(stereo unspecified)", "inhibition": "8%"}
{"smiles": "COc1ccnc(NC(=S)N2CCN(c3ncc(C(F)(F)F)cc3Cl)CC2)c1", "inhibition": "23.3% (active)"}
{"smiles": "CC(=O)N1CCN(c2ccccc2NC(=S)NC(=O)c2cc3ccccc3o2)CC1", "inhibition": "3.86%"}
{"smiles": "COc1ccc(Cl)cc1C(=O)NNC(=S)NC1CCCC1", "inhibition": "26.5% (active)"}
{"smiles": "COc1ccc(-n2c(COc3ccc(C)cc3)nnc2SCC(=O)Nc2ccc(Oc3ccccc3)cc2)cc1", "inhibition": "-8.43%"}
{"smiles": "CCCCn1c(=S)[nH]c2ncccc2c1=O", "inhibition": "2.69%"}
{"smiles": "C#CCCCc1nc2ccccc2c(=O)n1N", "inhibition": "21.1% (active)"}
{"smiles": "CCOC(=O)C1CCN(C(=O)C(C)(C)NC(=O)Nc2ccc(F)c(F)c2)CC1", "inhibition": "1.05%"}
{"smiles": "COc1ccc2c(c1)CN1CN(CCc3ccccc3)S(=O)(=O)CC21", "note": "(stereo unspecified)", "inhibition": "1.49%"}
{"smiles": "COc1ccc(OCC(=O)NCCc2ccc(S(N)(=O)=O)cc2)cc1", "inhibition": "0.5%"}
{"smiles": "CCCOc1ccc(Oc2c(Cl)cnn(Cc3cccc4ccccc34)c2=O)cc1", "inhibition": "3.84%"}
{"smiles": "C=CCN1C(=O)[C@@H](CC(=O)NCCCCc2ccccc2)[C@]2(C(=O)OCC)CCCCC/C=C/12", "inhibition": "-9.75%"}
{"smiles": "N#CCC[C@H]1CC[C@]2(CCCN(Cc3ccc(Cl)cc3)C2)O1", "inhibition": "5.78%"}
{"smiles": "CCCC[C@H]1C2CC(OC(=O)NCc3ccccc3)C(C2)[C@H]2CCCCN21", "note": "(stereo partly specified)", "inhibition": "9.24%"}
{"smiles": "C=CCn1c(SCc2ccccc2)nc2c1c(=O)[nH]c(=O)n2C", "inhibition": "-4.25%"}
{"smiles": "COC(=O)[C@]12C[C@H](CC(=O)NCc3cccc4ccccc34)C(=O)N(CCc3ccc(OC)c(OC)c3)C1=C[C@H](C1CCCC1)O[C@@H]2C", "inhibition": "-20.3%"}
{"smiles": "CN1C(=O)c2cc(NS(C)(=O)=O)ccc2OC[C@@H]2O[C@@H](CC(=O)NCc3ccc(-c4ccccc4)cc3)CC[C@H]21", "inhibition": "-2%"}
{"smiles": "CCc1c(Nc2ccccc2C)nc(N)[nH]c1=O", "inhibition": "8.22%"}
{"smiles": "O=C(N/N=C/c1cc(Cl)cc([N+](=O)[O-])c1O)C(O)(c1ccccc1)c1ccccc1", "inhibition": "21.2% (active)"}
{"smiles": "Nc1ccc2nn(-c3ccc(Cl)cc3)nc2c1", "inhibition": "0.58%"}
